Data as given in PubChem BioAssay (NCATS).
Where “and” joins values, the source holds several entries; their conditions need not be identical. Equal entries are not always repeated. Results filed as inconclusive are left out. Calls of active or inactive are those of the source. Unless noted, the call rests on the fitted dose curve; in most records, active means well fitted curve in the direction sought with a large enough effect; inconclusive means small, poorly fitted or top-dose-only effect, or another doubt; inactive means no such curve, though single readings can be large; an effect the other way counts as inactive or inconclusive.

Columns and labels:
[1] = Confirmatory qHTS for VERO E6 Cytotoxicity Assay: Counterscreen for SARS-CoV-2 CPE Assay (AID 1508605; calls by dose curve; further: on the % scale 0 is the no-effect control and ±100 the full control effect; nearly all actives have a fitted effect of over 60% in size); details: cell viability luminescence; series mostly up to 20 µM
[2] = Confirmatory qHTS to identify inhibitors of SARS-CoV-2 cell entry (AID 1645844; calls by dose curve; further: potency means the concentration at half of the fitted maximal effect; nearly all actives have a fitted effect of over 45% in size); details: SARS-CoV-2 pseudotyped particle cell entry, luciferase; series mostly up to 57.2 µM
Method in brief: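 Luminescence entry read-out after 48 h: spike-pseudotyped MLV particles (Wuhan-Hu-1, 19-aa C-terminal truncation) added to compound-pretreated (1 h) HEK293-ACE2 cells; Data were normalised to bald PP and spike PP wells.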

[3] = S16 Schwann cell PMP22 intronic element firefly luciferase assay (AID 624032); details: S16 rat Schwann cells, PMP22 element FLuc, 24 h; series mostly up to 57.5 µM;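 further: plate controls were DMSO for no effect and PTC124 positive control mean for full effect; nearly all actives have a fitted effect of over 30% in size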
Method in brief: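 Luciferase reporter of PMP22 intronic-element expression in stably transfected S16 rat Schwann cells, read by ONE-Glo luminescence after 24 h compound exposure at 37 C. Activity scaled between DMSO (0%) and positive-control PTC124; concentration-effect curves quality-classified.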

[4] = S16 Schwann cell PMP22 intronic element beta-lactamase assay (AID 624044; calls by dose curve;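 further: 0% = DMSO and -100% = potassium clavulanate positive control; nearly all actives have a fitted effect of over 15% in size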); details: S16 rat Schwann cells, PMP22 element beta-lactamase FRET, 24 h; ratio activity, negative = inhibition: at 38.3 µM (top of the series) unless noted
Method in brief: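 Beta-lactamase reporter under a PMP22 intronic regulatory element in stable S16 rat Schwann cells; 24 h compound exposure. 460 nm blue signal normalized between DMSO (0%) and potassium clavulanate, with 535 nm FRET tracking viability; curves classed by r2 and response.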

[5] = test system: CP194; test: qHTS profiling for inhibitors of Plasmodium falciparum proliferation (AID 504749);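 further: 0% = DMSO vehicle and full inhibition = artemisinin control; nearly all actives have a fitted effect of over 60% in size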; details: P. falciparum in erythrocytes, SYBR Green DNA, 72 h; series mostly up to 28.7 µM
Method in brief: (§1)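 SYBR Green fluorescence of parasite DNA, read after lysis and overnight dark incubation, measured growth over 72 h in erythrocyte culture at 0.3% parasitemia and 2.5% hematocrit. Data normalised to DMSO and 0.29 uM artemisinin, with plate-drift correction.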

[6] = test system: CP201; test: as above; details: P. falciparum in erythrocytes, SYBR Green DNA, 72 h; series mostly up to 28.7 µM
Method in brief: as §1

[7] = test system: CP211; test: as above; details: P. falciparum in erythrocytes, SYBR Green DNA, 72 h; series mostly up to 28.7 µM
Method in brief: as §1

[8] = test system: CP266; test: as above; details: P. falciparum in erythrocytes, SYBR Green DNA, 72 h; series mostly up to 12.8 µM
Method in brief: as §1

[9] = test system: CP269; test: as above; details: P. falciparum in erythrocytes, SYBR Green DNA, 72 h; series mostly up to 28.7 µM
Method in brief: as §1

[10] = test system: CP305; test: as above; details: P. falciparum in erythrocytes, SYBR Green DNA, 72 h; series mostly up to 28.7 µM
Method in brief: as §1

[11] = test system: CP315; test: as above; details: P. falciparum in erythrocytes, SYBR Green DNA, 72 h; series mostly up to 28.7 µM
Method in brief: as §1

[12] = test system: CP325; test: as above; details: P. falciparum in erythrocytes, SYBR Green DNA, 72 h; series mostly up to 28.7 µM
Method in brief: as §1

[13] = test system: CP329; test: as above; details: P. falciparum in erythrocytes, SYBR Green DNA, 72 h; series mostly up to 28.7 µM
Method in brief: as §1

[14] = test system: DIV14; test: as above; details: P. falciparum in erythrocytes, SYBR Green DNA, 72 h; series mostly up to 28.7 µM
Method in brief: as §1

[15] = test system: DIV17; test: as above; details: P. falciparum in erythrocytes, SYBR Green DNA, 72 h; series mostly up to 28.7 µM
Method in brief: as §1

[16] = test system: DIV30; test: as above; details: P. falciparum in erythrocytes, SYBR Green DNA, 72 h; series mostly up to 28.7 µM
Method in brief: as §1

[17] = test system: GB4; test: as above; details: P. falciparum in erythrocytes, SYBR Green DNA, 72 h; series mostly up to 28.7 µM
Method in brief: as §1

[18] = test system: PC26; test: as above; details: P. falciparum in erythrocytes, SYBR Green DNA, 72 h; series mostly up to 28.7 µM
Method in brief: as §1

[19] = target: Androgen receptor (Homo sapiens) (UniProt P10275); test: qHTS assay for small molecule agonists of androgen receptor signaling (AID 588515; active means well fitted curve in the direction sought with a large enough effect in the signal ratio, with a control signal flat; the % refers to the signal ratio; further: on the % scale 0 is the no-effect control and ±100 the full control effect); details: AR-UAS-bla HEK293, beta-lactamase ratio, agonist 16 h; stronger effect = higher value
Androgen receptor (Homo sapiens), sequence (P10275 whole entry, looked up): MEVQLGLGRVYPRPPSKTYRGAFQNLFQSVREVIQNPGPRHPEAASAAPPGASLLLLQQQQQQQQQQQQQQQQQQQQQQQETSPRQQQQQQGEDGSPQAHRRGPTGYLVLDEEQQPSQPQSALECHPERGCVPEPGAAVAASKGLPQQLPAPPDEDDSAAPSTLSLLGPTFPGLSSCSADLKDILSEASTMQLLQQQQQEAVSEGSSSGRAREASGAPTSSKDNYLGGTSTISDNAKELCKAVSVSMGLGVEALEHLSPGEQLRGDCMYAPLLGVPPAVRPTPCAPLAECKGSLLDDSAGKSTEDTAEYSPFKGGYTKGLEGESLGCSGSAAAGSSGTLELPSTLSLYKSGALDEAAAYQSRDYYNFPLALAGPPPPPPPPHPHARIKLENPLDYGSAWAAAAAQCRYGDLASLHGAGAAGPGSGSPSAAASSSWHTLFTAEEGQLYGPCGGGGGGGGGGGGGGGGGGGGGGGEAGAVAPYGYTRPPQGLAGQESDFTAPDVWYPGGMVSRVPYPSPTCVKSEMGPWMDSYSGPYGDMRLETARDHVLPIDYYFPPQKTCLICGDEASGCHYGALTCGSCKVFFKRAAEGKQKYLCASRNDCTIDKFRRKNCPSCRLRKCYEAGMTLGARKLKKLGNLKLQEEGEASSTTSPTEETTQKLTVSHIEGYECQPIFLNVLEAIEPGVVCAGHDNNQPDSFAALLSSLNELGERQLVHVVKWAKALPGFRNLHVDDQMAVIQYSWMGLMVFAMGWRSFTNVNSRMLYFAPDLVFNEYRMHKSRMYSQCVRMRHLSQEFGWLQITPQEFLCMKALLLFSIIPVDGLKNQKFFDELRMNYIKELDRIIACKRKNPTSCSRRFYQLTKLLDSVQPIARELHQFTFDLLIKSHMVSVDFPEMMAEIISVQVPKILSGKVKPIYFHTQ
Method in brief: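 Stimulation of an AR-responsive β-lactamase reporter in GripTite HEK293 cells was measured after 16 h compound exposure at 37 °C, via CCF4 fluorescence after 2 h RT. EC50 from Hill fits, normalized to R1881 at 30 nM.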

[20] = target: Androgen receptor (Homo sapiens) (UniProt P10275); test: qHTS assay for small molecule antagonists of androgen receptor signaling (AID 588516; active means well fitted curve in the direction sought with a large enough effect in the signal ratio, with a control signal flat, not every such curve was filed as active; the % refers to the signal ratio; further: potency means the concentration at half of the fitted maximal effect); details: AR-UAS-bla HEK293, beta-lactamase ratio, antagonist mode, 16 h; series mostly up to 76.8 µM
Method in brief: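 Cells were plated and incubated 5 h, compounds added in titration, then R1881 (10 nM final) as agonist. After 16 h at 37 C, CCF4 substrate was loaded for 2 h at room temperature and fluorescence measured.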

Cc1nc2ccc(Oc3ccc(F)cc3)cc2c(=O)n1C[C@H]1CCCN(C(C)C)C1
inactive: Potency [1]

OC1CCC(Oc2cccc3cnc(Nc4ccc5nc[nH]c5c4)nc23)CC1 (stereo not drawn)
active: Potency [2] 0.482 µM

C[N+]1([O-])[C@@H]2CC(OC(=O)[C@@H](CO)c3ccccc3)C[C@@H]1[C@H]1O[C@H]12 (stereo partly drawn)
inactive: Potency [3] | Potency [4] | Potency [5] | Potency [6] | Potency [7] | Potency [8] | Potency [9] | Potency [10] | Potency [11] | Potency [12] | Potency [13] | Potency [14] | Potency [15] | Potency [16] | Potency [17] | Potency [18]

O=S1OCC2C(CO1)C1(Cl)C(Cl)=C(Cl)C2(Cl)C1(Cl)Cl (stereo not drawn)
inactive: activation [19] -11.1% | Potency [20]

ClC1=C(Cl)C2(Cl)C3C4CC(C5OC45)C3C1(Cl)C2(Cl)Cl (stereo not drawn)
inactive: Potency [3] | Potency [4] | Potency [5] | Potency [6] | Potency [7] | Potency [8] | Potency [9] | Potency [10] | Potency [11] | Potency [12] | Potency [13] | Potency [14] | Potency [15] | Potency [16] | Potency [17] | Potency [18]

CCc1cccc(CC)c1N(COC)C(=O)CCl
inactive: activation [19] -10.2% and -10.1%
active: Potency [20] 44.7 µM
